The results in this text go back to PubChem BioAssay (NCI).

Where “and” joins values, the source holds several entries; their conditions need not be identical. Equal entries are not always repeated. About 83,000 compounds went through this panel and 20% of them were active in at least one assay; those are over-represented in the sample as a whole.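 The endpoint reported here, percent growth, reads 100 for growth as untreated, 0 for no net growth and -100 for all cells dead.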 Calls of active or inactive are those of the source. How the source made its calls: active means growth percent below 10; inactive means the rest.

For this test, the system named is MDA-MB-468 breast. As to the kind of experiment: NCI-60 one-dose screen, 48 h (100 = growth as untreated, 0 = no growth, -100 = all killed). As to conditions: 10 µM unless noted.
Consider `O=C(COc1ccc(/C=C2/C(=O)Nc3ccc(Cl)cc32)cc1)Nc1ccc(Br)cc1`, for which the growth was 38.4% (inactive). On to `CCCCNc1ccc2c3c(cccc13)C(=O)N(NCC(O)COc1ccc3c(C)cc(=O)oc3c1)C2=O` (stereo not drawn), for which the growth was 68.8% (inactive).

For the compound `COc1ccc(C(=O)c2c(N)c(C#N)cn2-c2ccc([N+](=O)[O-])cc2)cc1`, the growth was 109% (inactive). Consider `C=CC(=O)N1CCN(c2ccc3nc4c(nc3c2C(F)(F)F)C(=O)c2ncccc2C4=O)CC1`, for which the growth was -69.3% (active). As for `NC(=O)c1ccc(-c2ccc3ncnc(N4CCc5cc(F)c(Cl)cc54)c3c2)cn1`, the growth is -7.37% (active).

Consider `Cc1ccc2nc(NC(=O)Nc3cccc(Cl)c3)sc2c1`, for which the growth is 93.8% (inactive). In the case of `O=C(c1ccc(Cl)cc1)C1[C@H](c2ccccc2Cl)[C@@H](c2ccccc2)NC12C(=O)Nc1ccccc12` (stereo partly drawn), the growth is -44.8% (active). Consider `CCCn1c(NC(=O)c2cccc(C(N)=O)c2)nc2ccc(CN3CCCCC3)cc21`, for which the growth is 109% (inactive). As for `S=C(NCCc1ccccc1)Nc1ccc(OCc2nc3ccc(Cl)cc3[nH]2)cc1`, the growth was 21.7% (inactive).

On to `Cc1ccc(Cl)cc1NC(=O)Nc1nc2ccc([N+](=O)[O-])cc2s1`, for which the growth was -39.3% (active). Turning to `C[C@@H]1CN(c2ccc3ncc(C#Cc4cncc(C(=O)Nc5ccc(CN6CCN(C)CC6)c(C(F)(F)F)c5)c4)n3n2)C[C@@H](C)O1`, the growth is -95.1% (active). Take `O=C1C=CC(=CC=C2N(Cc3ccc4ccccc4c3)c3ccccc3N2Cc2ccc3ccccc3c2)C=C1`: the growth was -48.9% (active) and -28.9% (active). For the compound `CNS(=O)(=O)N1CCc2c(Br)c3c(c(OC)c2C1CCc1ccccc1)OCO3` (stereo not drawn), the growth is -63.1% (active).
